The target of experiment [1] is Cytochrome P450 2D6 (Homo sapiens) (UniProt P10635). Description: Cytochrome P450 Family 2 Subfamily D Member 6 (CYP2D6) small molecule antagonists: luciferase reporter qHTS assay (AID 1671196). Also: nearly all actives have a fitted effect of over 50% in size. Also: potency is read from the fitted curve at half-maximal effect. An outline of the steps: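 Luminogenic proluciferin substrate, CYP2D6 enzyme; 10 min RT preincubation with compound, NADPH regeneration system added, 1 h RT. Stop/detection reagent, 20 min RT, luminescence read (RLU). Signal proportional to CYP activity.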
Sequence of Cytochrome P450 2D6 (Homo sapiens) (P10635 whole entry, looked up): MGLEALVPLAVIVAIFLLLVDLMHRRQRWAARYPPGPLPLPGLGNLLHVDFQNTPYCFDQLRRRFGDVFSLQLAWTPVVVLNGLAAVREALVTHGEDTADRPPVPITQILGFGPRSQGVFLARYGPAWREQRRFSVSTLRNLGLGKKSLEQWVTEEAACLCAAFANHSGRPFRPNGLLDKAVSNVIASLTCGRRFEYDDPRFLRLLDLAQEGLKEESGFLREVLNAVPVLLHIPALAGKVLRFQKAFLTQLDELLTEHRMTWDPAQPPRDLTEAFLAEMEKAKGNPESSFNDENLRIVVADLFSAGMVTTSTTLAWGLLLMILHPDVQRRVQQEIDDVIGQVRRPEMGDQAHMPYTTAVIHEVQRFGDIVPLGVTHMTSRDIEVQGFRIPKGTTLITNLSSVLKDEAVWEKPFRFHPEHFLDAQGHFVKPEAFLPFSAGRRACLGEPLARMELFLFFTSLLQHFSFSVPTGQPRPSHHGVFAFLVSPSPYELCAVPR

In experiment [2] the target is Cytochrome P450 2C19 (Homo sapiens) (UniProt P33261). Description: Cytochrome P450 Family 2 Subfamily C Member 19 (CYP2C19) small molecule antagonists: luciferase reporter qHTS assay (AID 1671197). Also: nearly all actives have a fitted effect of over 65% in size. Also: potency is read from the fitted curve at half-maximal effect. An outline of the steps: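 Luminescent readout of CYP2C19 activity: luciferin product detected 20 min after adding detection reagent. Before that, compound and enzyme-substrate mix preincubated 10 min at room temperature; NADPH-regenerating system started a 1 h, 37C reaction. Ketoconazole as positive control.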
Sequence of Cytochrome P450 2C19 (Homo sapiens) (P33261 whole entry, looked up): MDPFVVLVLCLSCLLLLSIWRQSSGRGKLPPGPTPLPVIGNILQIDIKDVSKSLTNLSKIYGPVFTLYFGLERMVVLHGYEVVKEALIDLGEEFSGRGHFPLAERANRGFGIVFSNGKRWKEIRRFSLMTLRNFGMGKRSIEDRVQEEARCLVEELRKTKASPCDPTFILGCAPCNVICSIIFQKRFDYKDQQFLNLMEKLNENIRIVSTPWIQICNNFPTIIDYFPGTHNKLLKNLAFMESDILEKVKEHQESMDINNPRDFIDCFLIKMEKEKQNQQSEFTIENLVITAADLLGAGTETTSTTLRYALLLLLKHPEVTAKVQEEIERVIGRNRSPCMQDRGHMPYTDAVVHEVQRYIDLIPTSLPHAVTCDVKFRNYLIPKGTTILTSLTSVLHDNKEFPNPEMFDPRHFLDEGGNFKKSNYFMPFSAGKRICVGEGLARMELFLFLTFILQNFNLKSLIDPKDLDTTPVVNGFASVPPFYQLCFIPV
In general terms: In a reporter assay the amount or activity of a reporter protein is the signal.

Experiment [3] concerns the target Cytochrome P450 2C9 (Homo sapiens) (UniProt P11712). Description: Cytochrome P450 Family 2 Subfamily C Member 9 (CYP2C9) small molecule antagonists: luciferase reporter qHTS assay (AID 1671198). Also: nearly all actives have a fitted effect of over 50% in size. Also: potency is read from the fitted curve at half-maximal effect. An outline of the steps:
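P450-Glo proluciferin substrate with CYP2C9 enzyme; 10 min RT preincubation, then NADPH regeneration 1 h at 37C; luciferin detection reagent 20 min RT, luminescence in relative luminescence units.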

For experiment [4], the target named is Cytochrome P450 1A2 (Homo sapiens) (UniProt P05177). Description: Cytochrome P450 Family 1 Subfamily A Member 2 (CYP1A2) small molecule antagonists: luciferase reporter qHTS assay (AID 1671199). Also: nearly all actives have a fitted effect of over 50% in size. Also: potency is read from the fitted curve at half-maximal effect. The method in brief: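 Luminescence readout (relative luminescence units) after luciferin detection reagent, 20 min RT. Preceded by 1 h room-temperature CYP1A2 reaction with NADPH regeneration solution following 10 min compound preincubation with enzyme and proluciferin substrate. Furafylline positive control.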
Sequence of Cytochrome P450 1A2 (Homo sapiens) (P05177 whole entry, looked up): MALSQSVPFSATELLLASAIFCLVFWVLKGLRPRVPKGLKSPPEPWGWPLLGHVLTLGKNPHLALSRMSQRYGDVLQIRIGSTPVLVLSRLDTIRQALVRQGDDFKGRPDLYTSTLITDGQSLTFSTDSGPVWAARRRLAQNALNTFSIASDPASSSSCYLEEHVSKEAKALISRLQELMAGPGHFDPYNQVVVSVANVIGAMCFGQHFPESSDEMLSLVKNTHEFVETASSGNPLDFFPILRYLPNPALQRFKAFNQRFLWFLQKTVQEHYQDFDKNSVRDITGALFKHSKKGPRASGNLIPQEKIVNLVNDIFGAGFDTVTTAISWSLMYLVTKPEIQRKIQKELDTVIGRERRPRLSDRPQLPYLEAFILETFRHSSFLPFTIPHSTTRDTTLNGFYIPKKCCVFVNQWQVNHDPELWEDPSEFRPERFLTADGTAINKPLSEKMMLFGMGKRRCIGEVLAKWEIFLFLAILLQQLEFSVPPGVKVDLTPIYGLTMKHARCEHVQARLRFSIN

Experiment [5] addresses Voltage-gated inwardly rectifying potassium channel KCNH2 (Homo sapiens) (UniProt Q12809). Put plainly: Human Ether-a-go-go-Related Gene (hERG) channel small molecule antagonists: fluorescence cell-based qHTS assay (AID 1671200). Also: series mostly up to about 77 µM; nearly all actives have a fitted effect of over 50% in size. The method in brief: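 Thallium flux as potassium surrogate: FluxOR II dye loaded 1 h at room temperature into hERG-expressing U2OS cells, then stimulus buffer added after 10 min. Kinetic 480 nm excitation/540 nm emission read, 2 min.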
For orientation: The hERG channel carries a current that helps repolarise heart muscle cells.

The target in experiment [6] is Cytochrome P450 3A4 (Homo sapiens) (UniProt P08684). Description: Cytochrome P450 Family 3 Subfamily A Member 4 (CYP3A4) small molecule antagonists: luciferase reporter qHTS assay (AID 1671201). Also: nearly all actives have a fitted effect of over 50% in size. Also: potency is read from the fitted curve at half-maximal effect. The method in brief: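 Recombinant human CYP3A4 converts a proluciferin substrate to luciferin over 1 h at room temperature after NADPH regeneration solution is added (compound preincubated 10 min); detection reagent stops reaction, luminescence read 20 min later as relative units.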
Sequence of Cytochrome P450 3A4 (Homo sapiens) (P08684 whole entry, looked up): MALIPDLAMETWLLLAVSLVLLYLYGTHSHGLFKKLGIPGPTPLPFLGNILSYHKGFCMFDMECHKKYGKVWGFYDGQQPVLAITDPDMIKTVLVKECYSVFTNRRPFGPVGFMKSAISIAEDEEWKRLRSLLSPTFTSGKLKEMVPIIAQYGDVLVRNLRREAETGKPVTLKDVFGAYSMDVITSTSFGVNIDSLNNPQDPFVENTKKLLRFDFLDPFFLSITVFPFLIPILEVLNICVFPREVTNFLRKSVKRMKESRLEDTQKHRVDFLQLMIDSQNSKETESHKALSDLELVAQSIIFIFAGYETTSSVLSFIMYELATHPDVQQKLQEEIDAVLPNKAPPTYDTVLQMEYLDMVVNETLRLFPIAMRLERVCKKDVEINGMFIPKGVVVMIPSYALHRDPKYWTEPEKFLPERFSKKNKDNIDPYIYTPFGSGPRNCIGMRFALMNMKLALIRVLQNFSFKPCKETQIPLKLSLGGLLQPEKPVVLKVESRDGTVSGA

Several values for one entry are separate records, joined by “and”; a condition that tells them apart may be missing. Equal values may be shown once. Results filed as inconclusive are left out. Some compounds were tested as several samples or in several runs, with calls that do not always agree. Activity calls are given as the source filed them. Calls follow the shape of the dose curve; as a rule, active = well fitted curve in the direction sought with a large enough effect in the repeat runs; inconclusive = weak or mixed curves; inactive = no such curve, though single readings can be large; an effect the other way counts as inactive or inconclusive.

Sequence of Cytochrome P450 2C9 (Homo sapiens) (P11712 whole entry, looked up): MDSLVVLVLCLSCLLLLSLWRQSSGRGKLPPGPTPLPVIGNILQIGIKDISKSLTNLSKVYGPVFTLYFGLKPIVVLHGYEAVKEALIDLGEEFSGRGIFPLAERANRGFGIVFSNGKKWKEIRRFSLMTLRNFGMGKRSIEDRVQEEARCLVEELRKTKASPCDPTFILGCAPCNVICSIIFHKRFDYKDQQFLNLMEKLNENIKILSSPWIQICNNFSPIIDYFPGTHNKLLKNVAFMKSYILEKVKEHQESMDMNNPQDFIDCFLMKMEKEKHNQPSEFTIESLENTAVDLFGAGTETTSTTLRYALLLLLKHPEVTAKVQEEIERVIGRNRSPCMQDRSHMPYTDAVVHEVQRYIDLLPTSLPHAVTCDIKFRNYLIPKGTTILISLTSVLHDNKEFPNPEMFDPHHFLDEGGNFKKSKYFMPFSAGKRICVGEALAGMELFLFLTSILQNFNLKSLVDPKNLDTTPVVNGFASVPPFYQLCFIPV
Sequence of Voltage-gated inwardly rectifying potassium channel KCNH2 (Homo sapiens) (Q12809 whole entry, looked up): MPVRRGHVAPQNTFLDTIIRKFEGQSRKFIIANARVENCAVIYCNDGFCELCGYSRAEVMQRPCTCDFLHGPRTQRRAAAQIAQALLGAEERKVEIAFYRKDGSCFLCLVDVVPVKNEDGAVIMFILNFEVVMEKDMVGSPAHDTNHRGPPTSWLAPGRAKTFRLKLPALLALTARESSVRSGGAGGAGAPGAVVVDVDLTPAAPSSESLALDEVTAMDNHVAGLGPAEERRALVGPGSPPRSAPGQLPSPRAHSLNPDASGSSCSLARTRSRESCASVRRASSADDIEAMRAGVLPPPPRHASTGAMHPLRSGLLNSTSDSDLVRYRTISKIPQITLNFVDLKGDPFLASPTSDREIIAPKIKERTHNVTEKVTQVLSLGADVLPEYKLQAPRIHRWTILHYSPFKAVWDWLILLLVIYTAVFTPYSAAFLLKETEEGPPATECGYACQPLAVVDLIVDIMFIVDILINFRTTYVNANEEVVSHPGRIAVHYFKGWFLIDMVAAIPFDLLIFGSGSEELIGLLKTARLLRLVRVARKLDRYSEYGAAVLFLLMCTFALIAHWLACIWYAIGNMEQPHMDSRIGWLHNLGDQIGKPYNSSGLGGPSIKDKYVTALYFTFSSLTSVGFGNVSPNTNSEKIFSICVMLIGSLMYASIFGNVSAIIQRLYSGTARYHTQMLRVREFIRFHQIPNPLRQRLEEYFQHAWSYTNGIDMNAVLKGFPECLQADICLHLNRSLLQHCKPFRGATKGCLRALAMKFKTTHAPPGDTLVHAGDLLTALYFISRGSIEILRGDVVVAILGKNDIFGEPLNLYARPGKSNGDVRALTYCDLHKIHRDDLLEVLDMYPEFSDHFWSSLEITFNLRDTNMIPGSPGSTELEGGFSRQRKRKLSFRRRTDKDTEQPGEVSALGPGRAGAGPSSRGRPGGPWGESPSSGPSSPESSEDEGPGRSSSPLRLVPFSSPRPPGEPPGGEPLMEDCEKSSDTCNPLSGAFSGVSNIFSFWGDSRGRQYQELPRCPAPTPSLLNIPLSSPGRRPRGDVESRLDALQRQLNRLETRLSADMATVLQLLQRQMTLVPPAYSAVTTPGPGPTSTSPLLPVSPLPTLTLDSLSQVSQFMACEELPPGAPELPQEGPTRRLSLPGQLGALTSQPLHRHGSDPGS

For `CCCCCCCC(=O)OCC(O)CO` (stereo not drawn), the Potency is 39.9 µM (active) in experiment [1] and 79.6 µM (active) in experiment [2]. In addition, the Potency result in experiment [3], in experiment [4], in experiment [5] and in experiment [6] was “inactive” in each case.
For the compound `C[C@]12CC[C@@H]3c4ccc(O)cc4C[C@@H](CCCCCCCCCS(=O)CCCC(F)(F)C(F)(F)F)[C@H]3[C@@H]1CC[C@@H]2O` (stereo partly drawn), the Potency entry in experiment [1], in experiment [4] and in experiment [5] was “inactive” throughout. Further, the Potency is 7.1 µM (active) and 10.5 µM (active) and 6.92 µM (active) in experiment [2]; 2.83 µM (active) and 3.32 µM (active) and 2.75 µM (active) in experiment [3]; 2 µM (active) and 1.86 µM (active) and 1.55 µM (active) in experiment [6].
As for `CC(O)COc1ccccc1` (stereo not drawn), the Potency entry in experiment [1], in experiment [2], in experiment [3], in experiment [4] and in experiment [5] was “inactive” each time.
For the compound `O=C(O)Cc1cccc2ccccc12`, the Potency result is “inactive and 6.33 µM (active)” in experiment [1]; 33.5 µM (active) and 43.5 µM (active) in experiment [4]. In addition, the Potency entry in experiment [2], in experiment [3] and in experiment [5] was “inactive” each time.
For `NC(=O)N/N=C/c1ccc([N+](=O)[O-])o1`, the Potency entry in experiment [1], in experiment [3] and in experiment [5] was “inactive” in each case. Moreover, the Potency entry is “inactive and 39.9 µM (active) and 43.6 µM (active)” in experiment [2]; “inactive and 41.5 µM (active)” in experiment [4].
Regarding `C=CC(=O)NC(C)(C)CS(=O)(=O)O`, in experiment [1], the Potency was 49.2 µM (active) and inactive. Besides, the Potency result in experiment [2], in experiment [3], in experiment [4] and in experiment [5] was “inactive” throughout.
On to `C1CNCCN1`, for which the Potency in experiment [1] is 32.6 µM (active) and inactive and 2.03 µM (active); in experiment [2] it was 82 µM (active) and inactive and 72.1 µM (active); in experiment [4], 41.1 µM (active) and inactive. For the same compound, the Potency result in experiment [3], in experiment [5] and in experiment [6] was “inactive” throughout.

The record behind these values is PubChem BioAssay (Tox21).
